Consider 47 compounds from PubChem BioAssay AID1347416 (National Center for Advancing Translational Sciences (NCATS), 2020).

The whole screen tested about 4,100 compounds, of which about 1,600 (39%) were called active. Inconclusive results (about 25%) are left out. Calls follow the shape of the dose curve; as a rule, active = well fitted inhibition curve with a large enough effect; inconclusive = small, poorly fitted or top-dose-only effect; inactive = no such curve, though single readings can be large or run the other way. The list shows a part of the results.
% is scaled to controls: 0 for no effect and ±100 for the full control effect; potency is read from the fitted curve at half-maximal effect.

This test is described as follows: qHTS Validation assay for Inhibitors of Plasmodium falciparum Dd2 growth in vitro. Also: nearly all actives have a fitted effect of over 70% in size. To be noted: P. falciparum Dd2 in RBCs, SYBR Green growth, 72 h; series mostly up to 28.7 µM; activity change, negative = inhibition: at the top concentration. The method in brief:
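P. falciparum Dd2-infected red blood cells (2.5% hematocrit, 0.3% parasitemia) grown 72 h at 37 °C under 5% O2 with compounds in a titration, 29 uM to 0.5 nM final. Growth read as SYBR Green-1 fluorescence after ~16 h lysis; artesunate 300 nM as positive control.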
Regarding `O=C(c1cccc(Cl)c1)N1CCC(c2nn(Cc3ccccc3)c(=O)[nH]2)CC1`, the “activity change, negative = inhibition” value is 20.2% (inactive).

Take `CCCCCCSc1ccc([C@H]2N[C@@](Cc3ccccc3)(C(=O)OC)[C@H]3C(=O)N(CC)C(=O)[C@@H]23)cc1`: the Potency is 3.35 µM (active).

For `COc1cccc(C2Cn3nnc(-c4nc(-c5ccccc5Br)no4)c3CO2)c1` (configuration not stated), the “activity change, negative = inhibition” value is -18.1% (inactive).

In the case of `CCc1cc(=O)n(CC(=O)Nc2ccccc2OC)c(-c2ccccc2)n1`, the “activity change, negative = inhibition” value was -27.4% (inactive).

For the compound `COc1ccc(CNC[C@H]2O[C@H](Cc3cc(-c4ccc(OC)cc4)on3)CC[C@@H]2O)cc1`, the Potency was 10.6 µM (active).

`Cc1oc(C(C)C)cc1C(=O)N1CC[C@](C)(O)[C@@H](O)C1`: the “activity change, negative = inhibition” value is 77.2% (inactive).

On to `CC(C)CCN1CCC2(CC1)CC(=O)N(c1ccccc1)c1ccccc1O2`, for which the “activity change, negative = inhibition” value is -9.65% (inactive).

As to `O=C(c1ccc(F)c(Cl)c1)N1CCC[C@H]1c1nc(-c2ccccc2)no1`, the “activity change, negative = inhibition” value was 11.4% (inactive).

With `O=C(COC(=O)c1cccc(Br)c1)NCCNC(=O)COC(=O)c1cccc(Br)c1`, the “activity change, negative = inhibition” value was 26.2% (inactive).

`CC(C)c1ccccc1Oc1c(C(F)(F)F)oc2c(CN3CCN(C)CC3)c(O)ccc2c1=O`: the Potency is 0.668 µM (active).

Take `O=C(O)Cn1c(-c2ccccn2)nc2ccccc21`: the “activity change, negative = inhibition” value is 41% (inactive).

As to `CCCCOc1ccc(C(=O)N/C(=C\c2cccc([N+](=O)[O-])c2)C(=O)OC(C)C)cc1`, the Potency was 2.11 µM (active).

Consider `CC1(Cc2ccc3c(c2)OCO3)CCCN(C(=O)c2ccccc2-n2cncn2)C1` (configuration not stated), for which the “activity change, negative = inhibition” value is -5.72% (inactive).

On to `O=C1c2ccccc2C2=Nc3ccccc3SC(c3ccc(Cl)cc3)C12` (configuration not stated), for which the Potency was 2.66 µM (active).

`Cc1cc(Nc2cccc(Cl)c2)nc(NCc2ccccc2)n1`: the Potency is 8.41 µM (active).

`COc1ccc(C(C(=O)Nc2ccc(C(C)C)cc2)N(Cc2ccco2)C(=O)CC2NC(=O)NC2=O)cc1` (configuration not stated): the Potency is 6.68 µM (active).

With `CN(C)c1ccc(-c2ccnc(N[C@H]3CO[C@H]4[C@@H]3OC[C@@H]4NC(=O)NCc3ccccc3)n2)cc1`, the “activity change, negative = inhibition” value is 0.409% (inactive).

Turning to `O=c1[nH]c(C2CCCN(Cc3ccc(F)cc3)C2)nn1-c1ccc(Cl)cc1` (configuration not stated), the “activity change, negative = inhibition” value was -21.6% (inactive).

For `Cc1ccc(-c2nn(-c3ccccc3)c3[nH]c(=O)c(CNCc4ccccc4)cc23)cc1`, the Potency is 0.422 µM (active).

With `c1ccc(-c2ccc3ncc(Nc4cccnc4)n3n2)cc1`, the Potency is 4.85 µM (active).

Turning to `COCCN1C(=O)CCc2cc(NC(=O)c3ccc4c(c3)OCO4)ccc21`, the “activity change, negative = inhibition” value was -9.58% (inactive).

Turning to `CCOC(=O)c1c(CN(C)C)n(-c2ccc(C)cc2)c2cc(Br)c(O)cc12`, the Potency is 4.22 µM (active).

Consider `CCn1nnc(NC(=O)c2ccc(C(C)(C)C)cc2)n1`, for which the Potency is 9.44 µM (active).

In the case of `COc1ccc(CNCc2cc3c(C(C)(C)C)nn(-c4ccccc4)c3[nH]c2=O)cc1`, the Potency was 0.842 µM (active).

Regarding `CCc1ccc(S(=O)(=O)N2CCC(n3cnnc3CC)CC2)cc1`, the “activity change, negative = inhibition” value is -9.08% (inactive).

`Cc1oc2ccc(O)c(CN(C)Cc3ccccc3)c2c1C(=O)Nc1ccccc1`: the Potency is 2.37 µM (active).

With `COc1ccc2nc(C)cc(Nc3ccc(Cl)c(Cl)c3)c2c1`, the Potency is 2.66 µM (active).

`O=C1C=C(c2cccc(CO)c2)C[C@@H](c2ccc(Cl)cc2)C1`: the Potency is 3.76 µM (active).

Consider `Cc1ccccc1CN1C[C@@H]2C[C@@H](c3cn[nH]c3-c3ccccc3)N3CCC[C@@]23C1=O`, for which the Potency is 15 µM (active).

As for `O=C(C[C@@H]1CCNC[C@@H]1Cc1cc(COc2ccccc2)on1)NCc1cccs1`, the “activity change, negative = inhibition” value was -17.5% [at 43.1 µM] (inactive).

Regarding `NC(=O)c1cccc(-c2ncc3c(n2)OCCN(Cc2ccc(F)cc2F)C3=O)c1`, the “activity change, negative = inhibition” value is -26% [at 43.1 µM] (inactive).

`CN1N=C2c3ccccc3CCC2C1c1ccc(F)cc1` (configuration not stated): the Potency was 5.96 µM (active).

As to `Cc1cccc(CN2CCCC(O)(CNCc3ncccc3C)C2=O)c1` (configuration not stated), the Potency is 16.8 µM (active).

In the case of `COC(CSc1nc(N)c2c3c(sc2n1)CN(C)CC3)OC`, the “activity change, negative = inhibition” value was 3.33% (inactive).

As for `CCCN1CCN(CCCNC(=O)c2ccc3c(c2)sc2nc(-c4ccc(OC)cc4)cn23)CC1`, the Potency is 4.73 µM (active).

Turning to `C1CCC(COCCc2noc(C3CNC3)n2)C1`, the “activity change, negative = inhibition” value was -91.5% (inactive).

In the case of `CC1(C)Cc2ccccc2C2=NNC(=O)C2=N1`, the Potency was 3.35 µM (active).

Take `Cc1c(O)c(CN2CCCCC2)cc2c1oc(=O)c1ccccc12`: the Potency was 0.75 µM (active).

Turning to `CN(Cc1cc(-c2cccnc2)no1)C(=O)C1COc2ccccc2C1` (configuration not stated), the “activity change, negative = inhibition” value is 23.1% (inactive).

`CCCCN(C)CCCNC(=O)Cn1ncc2c3ccccc3n(Cc3cc(C)ccc3C)c2c1=O`: the Potency was 0.75 µM (active).

Consider `CCc1cccc(NC(=O)c2ccc3c(c2)N(C)C2CCCCN2C3=O)c1` (configuration not stated), for which the “activity change, negative = inhibition” value is -18.7% (inactive).

As for `CCn1cc(CN2CCCC(c3nc(C(C)C)no3)CCNC(=O)CC2)cn1` (configuration not stated), the “activity change, negative = inhibition” value was 15.1% (inactive).

For the compound `Cc1ccccc1NC(=O)Cn1c(=O)n(-c2ccccc2)c(=O)c2c1cc(C)n2C`, the “activity change, negative = inhibition” value is 1.47% (inactive).

Regarding `CC1CCCN(Cc2c(O)ccc3c(=O)c(-c4ccc(Cl)cc4)coc23)C1` (configuration not stated), the Potency was 1.88 µM (active).

As to `CCN1CCC(OCCCNC(=O)C2(CCO)CC23CCOCC3)CC1` (configuration not stated), the “activity change, negative = inhibition” value is 10.7% (inactive).

With `COc1ccccc1N1CCN(C(=O)c2ccc3c(c2)N(Cc2cc(C)ccc2C)C(=O)c2ccccc2S3(=O)=O)CC1`, the Potency was 9.44 µM (active).

For the compound `O=C(NCCc1nc(-c2cccnc2)no1)c1coc2c1C(=O)CCC2`, the “activity change, negative = inhibition” value was 32.2% (inactive).
